From the supplement of paper PMC8728848
This excerpt belongs to a sample that is enriched for the strongest signals.

Key:
Experiment in all cases: glycan array binding signal (z-score within array); higher = stronger binding
Conditions in all cases: glycan notation: IUPAC condensed, linker removed
[1] = target: Fuc(a1-2)Gal(b1-3)GalNAc(b1-3)Gal
How it was run: (§1)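 Negative Z-scores can be read as non-binding. The Z-score is calculated within each array and then averaged across arrays of one protein sequence at different concentrations or buffers and across linkers. Arrays, 3228 in all, were curated from the Consortium for Functional Glycomics database and kept only where the protein sequence was available.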

[2] = target: Fuc(a1-2)Gal(b1-4)GlcNAc(b1-3)Gal(b1-4)GlcNAc(b1-3)Gal(b1-4)GlcNAc
How it was run: as §1

[3] = target: Fuc(a1-2)Gal(b1-4)GlcNAc(b1-3)GalNAc
How it was run: as §1

[4] = target: Fuc(a1-2)Gal(b1-4)[Fuc(a1-3)]GlcNAc(b1-3)Gal(b1-4)[Fuc(a1-3)]GlcNAc
How it was run: as §1

[5] = target: Fuc(a1-2)[Gal(a1-3)]Gal(b1-3)GalNAc
How it was run: as §1

[6] = target: Fuc(a1-2)[Gal(a1-3)]Gal(b1-4)GlcNAc
How it was run: as §1

[7] = target: Fuc(a1-2)[Gal(a1-3)]Gal(b1-4)GlcNAc(b1-3)[Fuc(a1-2)[Gal(a1-3)]Gal(b1-4)GlcNAc(b1-6)]GalNAc
How it was run: as §1

[8] = target: Fuc(a1-2)[Gal(a1-3)]Gal(b1-4)[Fuc(a1-3)]GlcNAc(b1-3)GalNAc
How it was run: as §1

[9] = target: Fuc(a1-2)[GalNAc(a1-3)]Gal(b1-4)GlcNAc
How it was run: as §1

[10] = target: Fuc(a1-3)GlcNAc
How it was run: as §1

[11] = target: Fuc(a1-3)[Gal(b1-4)]GlcNAc(b1-2)Man(a1-3)[Fuc(a1-3)[Gal(b1-4)]GlcNAc(b1-2)Man(a1-6)]Man(b1-4)GlcNAc(b1-4)[Fuc(a1-6)]GlcNAc
How it was run: as §1

[12] = target: Gal(a1-2)Gal
How it was run: as §1

[13] = target: Gal(a1-3)Gal(b1-4)Glc
How it was run: as §1

[14] = target: Gal(a1-3)Gal(b1-4)GlcNAc
How it was run: as §1

[15] = target: Gal(a1-3)Gal(b1-4)[Fuc(a1-3)]GlcNAc(b1-2)Man(a1-3)[Gal(a1-3)Gal(b1-4)[Fuc(a1-3)]GlcNAc(b1-2)Man(a1-6)]Man(b1-4)GlcNAc(b1-4)GlcNAc
How it was run: as §1

[16] = target: Gal(a1-3)[Gal(a1-4)]Gal(b1-4)GlcNAc
How it was run: as §1

[17] = target: Gal(b1-3)GlcNAc(b1-6)[Gal(b1-3)]GalNAc
How it was run: as §1

[18] = target: Gal(b1-4)GlcNAc(b1-2)Man(a1-3)[Gal(b1-4)GlcNAc(b1-2)Man(a1-6)]Man(b1-4)GlcNAc(b1-4)[Fuc(a1-6)]GlcNAc
How it was run: as §1

[19] = target: Gal(b1-4)GlcNAc(b1-2)Man(a1-3)[Man(a1-6)]Man(b1-4)GlcNAc(b1-4)GlcNAc
How it was run: as §1

[20] = target: Gal(b1-4)GlcNAc(b1-2)Man(a1-6)[GlcNAc(b1-2)Man(a1-3)]Man(b1-4)GlcNAc(b1-4)GlcNAc
How it was run: as §1

[21] = target: Gal(b1-4)GlcNAc(b1-2)[Gal(b1-4)GlcNAc(b1-4)]Man(a1-3)[GlcNAc(b1-4)][Gal(b1-4)GlcNAc(b1-2)Man(a1-6)]Man(b1-4)GlcNAc(b1-4)GlcNAc
How it was run: as §1

[22] = target: Gal(b1-4)GlcNAc(b1-3)Gal(b1-4)GlcNAc(b1-3)Gal(b1-4)GlcNAc(b1-3)Gal(b1-4)GlcNAc(b1-3)Gal(b1-4)GlcNAc(b1-2)Man(a1-3)[Gal(b1-4)GlcNAc(b1-3)Gal(b1-4)GlcNAc(b1-3)Gal(b1-4)GlcNAc(b1-3)Gal(b1-4)GlcNAc(b1-3)Gal(b1-4)GlcNAc(b1-2)Man(a1-6)]Man(b1-4)GlcNAc(b1-4)GlcNAc
How it was run: as §1

[23] = target: Gal(b1-4)GlcNAc(b1-3)Gal(b1-4)GlcNAc(b1-3)GalNAc
How it was run: as §1

[24] = target: Gal(b1-4)GlcNAc(b1-3)Gal(b1-4)[Fuc(a1-3)]GlcNAc(b1-3)Gal(b1-4)[Fuc(a1-3)]GlcNAc
How it was run: as §1

[25] = target: Gal3S(b1-4)GlcNAc
How it was run: as §1

[26] = target: GalNAc(a1-3)GalNAc
How it was run: as §1

[27] = target: GalNAc(b1-4)GlcNAc(b1-2)Man(a1-3)[GalNAc(b1-4)GlcNAc(b1-2)Man(a1-6)]Man(b1-4)GlcNAc(b1-4)GlcNAc
How it was run: as §1

B1: BT3172pd (Bacteroides thetaiotaomicron) (protein)
chain: MLPLRAEHYYYKQISLKEGLPSNVRCILRDEQGFIWIGTKAGLGKFDGHQLKRYKHQANDPHSLLHNLIYQIAEDKQHNIWILTEKGIARYQQQSNNFTFPTDEEGNYITAYSFCLVPDGILFGGKDRIYKYSYKDSSLRLLQYFNANSFKITALSVWDSKTLLCCSRWTGLYLVDLQTGEHRRPPFDCGPEITSMITDSKNRIWIAPYSGGLRCYSRDGKLSASYTTHNSSLSNDIVLSLAEREEQLWIGTDGGGINILHPETGEISQLEYIPGRENYSLPANSILCLHNDYNNNVWAGSTCNGLISIREVSMKTYTDVVPGNDRGLSNGTVRSLYRQSPDSIWIGTDGGGINLFSPHTEKFTHYSSTWGDKVAFISGFTPGKLLISLFSKGVFVFNPATGEKQPFTIIDKETTTRLCNRGKSVNLYQNTPNTVLFLGDHIYQYHLKEKKFSTITEEEGKDIVGTLVPFDHQENLTYINDIKHIYELDDQTSRLKTVFECYTDTVISSVSHDEQGHFWIGSNFGLIHYDPVLKSRTLVPTNLFTEINMVLCDQKGKVWIGVDNMLFAYFIKEQKFVLFGESNGAIQNEYLPNARLVNEQGDAYIGGVKGMLRIDGQLLLNTSEMPELQLLDITINGESANHEWYNHPAKISVPWNSNISIRIMSREEDIFRQKIYRYQIEGLNNEYTESYNPELVIRSLLPGSYRIMASCTAKDGSWIPDQQVLELTVLPPWYRTHHHHHH
B1 was tested, and the “glycan array binding signal (z-score)” value [1] was -1.16, the “glycan array binding signal (z-score)” value [2] was -0.03 and the “glycan array binding signal (z-score)” value [3] was -0.024. The “glycan array binding signal (z-score)” value [4] was -0.649, the “glycan array binding signal (z-score)” value [5] was 0.258 and the “glycan array binding signal (z-score)” value [6] was -0.52. For the same binder, the “glycan array binding signal (z-score)” value [7] was 5.41, the “glycan array binding signal (z-score)” value [8] was -0.194 and the “glycan array binding signal (z-score)” value [9] was -0.511. For the same binder, the “glycan array binding signal (z-score)” value [10] was -0.076, the “glycan array binding signal (z-score)” value [11] was 2.04 and the “glycan array binding signal (z-score)” value [12] was -0.237. The “glycan array binding signal (z-score)” value [13] was -0.327, the “glycan array binding signal (z-score)” value [14] was -0.339 and the “glycan array binding signal (z-score)” value [15] was 2.4. For the same binder, the “glycan array binding signal (z-score)” value [16] was 2.39, the “glycan array binding signal (z-score)” value [17] was -0.299 and the “glycan array binding signal (z-score)” value [18] was -0.075. The “glycan array binding signal (z-score)” value [19] was -0.349, the “glycan array binding signal (z-score)” value [20] was 0.924 and the “glycan array binding signal (z-score)” value [21] was -0.47. The “glycan array binding signal (z-score)” value [22] was 5.07, the “glycan array binding signal (z-score)” value [23] was -0.264 and the “glycan array binding signal (z-score)” value [24] was -0.565. The “glycan array binding signal (z-score)” value [25] was 0.279, the “glycan array binding signal (z-score)” value [26] was -0.288 and the “glycan array binding signal (z-score)” value [27] was -0.134.
